20 compounds from PubChem BioAssay (NCI) can be followed below.

The nature of assay [1]: NCI Yeast Anticancer Drug Screen. Data for the rad50 strain (AID 155).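 Also: 0% = growth of vehicle-only cultures of the same strain.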 The following applies: S. cerevisiae rad50 strain growth inhibition; at 50.0 µM; stronger effect = higher value. Summed up: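 Growth of the mutant yeast was measured after compound exposure and referenced to vehicle-treated cultures.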
Assay [2] can be described thus: NCI Yeast Anticancer Drug Screen. Data for the mec2-1 strain (AID 157). The following applies: S. cerevisiae mec2-1 strain, at 50.0 µM, stronger effect = higher value. Summed up:
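Vehicle-treated cultures served as reference for growth inhibition of compound-exposed mec2-1 yeast.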

Assay [3] can be described thus: NCI Yeast Anticancer Drug Screen. Data for the sgs1 mgt1 strain (AID 161).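 Also: 0% = growth of cultures given vehicle only.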 As to conditions: S. cerevisiae sgs1 mgt1 strain, at 50.0 µM, stronger effect = higher value. Summed up:
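Genetically altered yeast, compound exposure, growth inhibition relative to vehicle.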

Assay [4] in a line: NCI Yeast Anticancer Drug Screen. Data for the cln2 rad14 strain (AID 165).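 Also: 0% = growth equal to vehicle treated cultures.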 As to conditions: S. cerevisiae cln2 rad14 strain, at 50.0 µM, stronger effect = higher value. The essentials: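 Each compound was tested on cln2 rad14 yeast. Inhibition of growth was calculated against vehicle-exposed controls.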
A short description of assay [5]: NCI Yeast Anticancer Drug Screen. Data for the bub3 strain (AID 167). As to conditions: S. cerevisiae bub3 mutant strain, at 50.0 µM, stronger effect = higher value. The essentials: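 Whole-cell yeast assay. The mutant strain was incubated with compounds, and growth inhibition was determined by comparison with vehicle-treated cells.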
A short description of assay [6]: NCI Yeast Anticancer Drug Screen. Data for the mlh1 rad18 strain (AID 175). As to conditions: S. cerevisiae mlh1 rad18 strain growth inhibition; at 50.0 µM; stronger effect = higher value. The essentials:
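Vehicle-treated cultures served as the reference for growth inhibition in a yeast strain carrying DNA damage repair alterations exposed to each compound.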

About 79,000 compounds went through this panel and 15% of them were active in at least one assay; those are over-represented in the sample as a whole. Values without a mark were called inactive. Activity calls are given as the source filed them. Rule as the data show it: active = growth inhibition above about 70%; inactive = the rest. Where a SMILES comes first, the peptide text is derived from it. [ ]: non-standard residue; d: D form. The star is where a group is joined. Hyp = O=C(O)[CH]1C[CH](O)CN1; Cbz = O=C(OCc1ccccc1)*

In the case of `CN(C)Cc1cc(N=Nc2ccccc2)ccc1O`, the growth inhibition is -23.4% in assay [1]; -12.2% in assay [2]; -12.4% in assay [3]; 9.4% in assay [4]; 4.9% in assay [5]; -19.4% in assay [6].
With `Nc1ccc2ccccc2c1C(=O)c1ccccc1`, the growth inhibition in assay [1] is 0.95%; in assay [2], -1.55%; in assay [3], -15.2%; in assay [4] it was 37.1%; in assay [5], -23.6%; in assay [6] it was -5.75%.
For `CCC1SC(N)=NC1c1ccccc1` (stereo not given), the growth inhibition in assay [1] was 22.2%; in assay [2] it was 2.85%; in assay [3], 31.9%; in assay [4], 9.95%; in assay [5] it was 14.1%; in assay [6], 24.6%.
Regarding `COC(=O)CC(CC(=O)OC)N1CC=CC1`, the growth inhibition in assay [1] was -12.9%; in assay [2] it was 10.5%; in assay [3], -5.95%; in assay [4], -15.1%; in assay [5], 5.35%; in assay [6], 31.6%.
In the case of `CCC1(O)C(=O)Nc2ccccc2C1=O` (stereo not given), the growth inhibition in assay [1] is -3%; in assay [2] it was -22.8%; in assay [3] it was -17.3%; in assay [4] it was -13.6%; in assay [5] it was -23.1%; in assay [6] it was -5.85%.
As for `NC(=O)CNC(=O)C1CC(O)CN1C(=O)C1CCCN1C(=O)OCc1ccccc1` (stereo not drawn) (Cbz-Pro-[Hyp]-Gly-NH2; configuration not given here), the growth inhibition in assay [1] is -3.9%; in assay [2] it was 1.1%; in assay [3] it was 1.55%; in assay [4], 4.15%; in assay [5], 9.45%; in assay [6] it was 2.2%.
As for `N#C[C@H](c1nc2ccccc2s1)c1nc2ccccc2nc1Cl`, the growth inhibition in assay [1] was 4.95%; in assay [2], 6.85%; in assay [3], 22.4%; in assay [4], 1.45%; in assay [5], 5.15%; in assay [6], 5.25%.
In the case of `O=C1C[C@H]2CCCC[C@@H]2O1`, the growth inhibition in assay [1] was 2%; in assay [2] it was 3.55%; in assay [3], 26.5%; in assay [4], 39.1%; in assay [5] it was -13.5%; in assay [6], -6%.
`CCOC(=O)c1c(C)[nH]c(C)c1/C=C/C(=O)O`: the growth inhibition in assay [1] is 0.95%; in assay [2], -5.1%; in assay [3] it was -0.9%; in assay [4] it was 1.45%; in assay [5], 2.35%; in assay [6], -0.8%.
As to `COC1=CC(=C(\C#N)c2ccccc2)/C=CC/1=N/O`, the growth inhibition in assay [1] is 40.2%; in assay [2], 39%; in assay [3] it was 46.6%; in assay [4], -2%; in assay [5], 64.5%; in assay [6], 46.8%.
For the compound `CCOC(=O)c1ccc(NC(=S)NCc2cccnc2)cc1`, the growth inhibition in assay [1] was 11.6%; in assay [2], -3.25%; in assay [3] it was 24.6%; in assay [4], 4.95%; in assay [5], 22.2%; in assay [6] it was -6.7%.
In the case of `CCN(CC)CCCCCOC(=O)c1ccccc1`, the growth inhibition in assay [1] was 23.2%; in assay [2], 28.2%; in assay [3] it was 48.5%; in assay [4], 40%; in assay [5], 43.4%; in assay [6] it was 18.6%.
Consider `Nc1ccc(N=Nc2c(S(=O)(=O)O)cc3cc(S(=O)(=O)O)cc(O)c3c2O)cc1`, for which the growth inhibition was -30.8% in assay [1]; -16.4% in assay [2]; -29.5% in assay [3]; -23.9% in assay [4]; 6.55% in assay [5]; 10.8% in assay [6].
`NNC(=O)c1ccccc1O`: the growth inhibition in assay [1] was 36%; in assay [2], 14.4%; in assay [3] it was 15.5%; in assay [4], -12.3%; in assay [5], 13.4%; in assay [6] it was 62%.
As to `CCOC(=O)CC1(C)c2nc(NC(C)=O)sc2Cc2sc(NC(C)=O)nc21`, the growth inhibition in assay [1] was -2.2%; in assay [2], -8.9%; in assay [3] it was 0.8%; in assay [4] it was -26.6%; in assay [5], -2.4%; in assay [6], -15.5%.
For the compound `Cc1ccc(S(=O)(=O)C(Cl)(SCl)Sc2ccccc2)cc1` (stereo not given), the growth inhibition in assay [1] was 64%; in assay [2], 41.2%; in assay [3], 74.9% (active); in assay [4], 47.3%; in assay [5], 46.4%; in assay [6], 77.9% (active).
Turning to `CC1=C2CC[C@@]3(C)C(=CCC3O)C2(C)CCC1=O` (stereo not given in full), the growth inhibition in assay [1] is -1.3%; in assay [2], 11.9%; in assay [3], -7.5%; in assay [4], -34%; in assay [5], -8.9%; in assay [6], -7.6%.
For `CC1=C(C#N)C(C#N)(C#N)C(NN(C)C)C1` (stereo not given), the growth inhibition was 8.3% in assay [1]; 20.9% in assay [2]; 1.5% in assay [3]; -8.6% in assay [4]; -15.9% in assay [5]; -40% in assay [6].
Consider `O=C1CCCCC1C(Nc1ccccc1)c1ccccc1` (stereo not given), for which the growth inhibition in assay [1] was 2.95%; in assay [2], -6%; in assay [3] it was -10.7%; in assay [4], 15.8%; in assay [5], -2.6%; in assay [6] it was 17.1%.
For the compound `Cc1[nH]c(=O)[nH]c(=O)c1/C=C/C(=O)NC(CO)CSC(C)C` (stereo not given), the growth inhibition in assay [1] was -2%; in assay [2], 27.1%; in assay [3], -7.75%; in assay [4], -3.9%; in assay [5] it was 8.4%; in assay [6], 9.55%.
